In article PMC7862700, “An all-to-all approach to the identification of sequence-specific readers for epigenetic DNA modifications on cytosine” one finds binding signal data, which are given here for one sequence.

Experiment in all cases: DAPPL (digital affinity profiling via proximity ligation, sequencing); 10 mM Tris-HCl pH 7.5, 50 mM NaCl, 1 mM DTT, 4% glycerol, room temperature, 30 min; GST-TFs on glutathione beads, 16-mer random dsDNA library, 0.1% formaldehyde crosslink after washing; high values mean tight binding
Test [1] has as its target T1, FEV (Homo sapiens, UniProt Q99581 1-238).
T1 sequence: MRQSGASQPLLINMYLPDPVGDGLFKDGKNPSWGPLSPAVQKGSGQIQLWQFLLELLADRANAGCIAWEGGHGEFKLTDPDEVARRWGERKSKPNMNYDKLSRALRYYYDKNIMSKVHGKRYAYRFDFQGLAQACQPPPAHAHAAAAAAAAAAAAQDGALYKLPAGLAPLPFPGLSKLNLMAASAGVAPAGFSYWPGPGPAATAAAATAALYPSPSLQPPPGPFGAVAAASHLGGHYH
Conditions: protein: recombinant; tags: N-terminal GST; dsDNA, one strand shown. An outline of the steps:
(§1)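 Human transcription factors fused to GST were expressed in yeast, captured on glutathione beads, given DNA barcodes and pooled with a GST-only negative control. Pools were incubated with 200 nmole of a 16-mer random double-stranded DNA library in Tris/NaCl/DTT/glycerol buffer at room temperature for 30 min. They were then washed, crosslinked with 0.1% formaldehyde, proximity-ligated (BsaI/T4 ligase, 1 h, 37 °C), PCR-amplified and sequenced on an Illumina NextSeq500. Binding signal is each 6-mer's read frequency for a factor divided by its frequency for the GST control.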

Test [2] has as its target ETV5 (Homo sapiens, UniProt P41161 1-510). The settings on record: protein: recombinant; tags: N-terminal GST; dsDNA, one strand shown. An outline of the steps: as §1
Test [3] deals with HSF1 (Homo sapiens, UniProt Q00613 1-529). The settings on record: protein: recombinant; tags: N-terminal GST; chain copies: 3; dsDNA, one strand shown. The gist of the method:
as §1

Test [4] concerns the target T2, SPIC (Homo sapiens, UniProt Q8N5J4 1-248).
T2 sequence: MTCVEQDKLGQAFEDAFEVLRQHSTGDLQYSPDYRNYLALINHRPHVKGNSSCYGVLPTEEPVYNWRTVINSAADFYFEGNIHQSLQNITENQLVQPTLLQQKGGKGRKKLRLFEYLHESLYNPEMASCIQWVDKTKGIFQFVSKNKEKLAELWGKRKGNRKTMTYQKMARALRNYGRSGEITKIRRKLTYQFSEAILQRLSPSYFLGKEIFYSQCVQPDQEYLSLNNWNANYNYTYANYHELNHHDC
Conditions: protein: recombinant; tags: N-terminal GST; dsDNA, one strand shown. An outline of the steps:
as §1

The target of test [5] is ELF4 (Homo sapiens, UniProt Q99607 1-663). The settings on record: protein: recombinant; tags: N-terminal GST; dsDNA, one strand shown. The gist of the method:
as §1

The target of test [6] is T3, ELK4 (Homo sapiens, UniProt P28324-2 1-405).
T3 sequence: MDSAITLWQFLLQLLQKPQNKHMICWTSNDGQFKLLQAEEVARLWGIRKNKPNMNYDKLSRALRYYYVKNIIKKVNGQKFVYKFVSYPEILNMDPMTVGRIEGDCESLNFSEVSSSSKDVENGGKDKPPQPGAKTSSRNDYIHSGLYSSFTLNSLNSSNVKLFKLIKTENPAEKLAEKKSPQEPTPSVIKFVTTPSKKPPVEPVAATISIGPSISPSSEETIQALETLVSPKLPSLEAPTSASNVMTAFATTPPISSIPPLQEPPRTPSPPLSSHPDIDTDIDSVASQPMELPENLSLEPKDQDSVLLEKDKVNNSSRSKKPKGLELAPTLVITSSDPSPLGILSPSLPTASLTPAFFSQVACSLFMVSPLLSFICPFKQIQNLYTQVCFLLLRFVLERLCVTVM
The settings on record: protein: recombinant; tags: N-terminal GST; dsDNA, one strand shown. An outline of the steps: as §1

The target of test [7] is T4, ETV2 (Homo sapiens, UniProt O00321 1-342).
T4 sequence: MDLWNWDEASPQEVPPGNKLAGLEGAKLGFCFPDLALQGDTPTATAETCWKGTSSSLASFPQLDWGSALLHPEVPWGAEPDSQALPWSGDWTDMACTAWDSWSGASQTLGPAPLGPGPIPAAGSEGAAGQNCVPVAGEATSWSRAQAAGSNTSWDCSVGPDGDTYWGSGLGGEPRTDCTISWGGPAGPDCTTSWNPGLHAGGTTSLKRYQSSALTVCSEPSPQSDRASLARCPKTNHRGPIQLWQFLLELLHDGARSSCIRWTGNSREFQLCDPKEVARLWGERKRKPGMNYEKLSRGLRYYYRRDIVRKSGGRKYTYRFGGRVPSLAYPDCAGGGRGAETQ
The settings on record: protein: recombinant; tags: N-terminal GST; dsDNA, one strand shown. An outline of the steps:
as §1

Test [8] concerns the target T5, ELF3 (Homo sapiens, UniProt P78545 1-371).
T5 sequence: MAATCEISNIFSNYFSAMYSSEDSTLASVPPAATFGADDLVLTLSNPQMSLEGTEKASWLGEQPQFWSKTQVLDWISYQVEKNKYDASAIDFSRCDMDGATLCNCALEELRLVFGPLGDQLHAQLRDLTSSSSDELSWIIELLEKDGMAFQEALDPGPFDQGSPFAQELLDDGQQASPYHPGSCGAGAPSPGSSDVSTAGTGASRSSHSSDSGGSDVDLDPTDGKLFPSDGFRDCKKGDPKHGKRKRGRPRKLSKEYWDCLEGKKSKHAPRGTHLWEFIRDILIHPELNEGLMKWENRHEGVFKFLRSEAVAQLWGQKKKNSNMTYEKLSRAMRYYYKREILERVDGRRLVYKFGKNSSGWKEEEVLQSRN
Conditions: protein: recombinant; tags: N-terminal GST; dsDNA, one strand shown. An outline of the steps:
as §1

The target in test [9] is CRX (Homo sapiens, UniProt O43186 1-299). The settings on record: protein: recombinant; tags: N-terminal GST; dsDNA, one strand shown. An outline of the steps:
as §1

Test [10] deals with ETV1 (Homo sapiens, UniProt P50549 1-477). Conditions: protein: recombinant; tags: N-terminal GST; dsDNA, one strand shown. The gist of the method:
as §1

The target of test [11] is T6, ERF (Homo sapiens, UniProt P50548 1-548).
T6 sequence: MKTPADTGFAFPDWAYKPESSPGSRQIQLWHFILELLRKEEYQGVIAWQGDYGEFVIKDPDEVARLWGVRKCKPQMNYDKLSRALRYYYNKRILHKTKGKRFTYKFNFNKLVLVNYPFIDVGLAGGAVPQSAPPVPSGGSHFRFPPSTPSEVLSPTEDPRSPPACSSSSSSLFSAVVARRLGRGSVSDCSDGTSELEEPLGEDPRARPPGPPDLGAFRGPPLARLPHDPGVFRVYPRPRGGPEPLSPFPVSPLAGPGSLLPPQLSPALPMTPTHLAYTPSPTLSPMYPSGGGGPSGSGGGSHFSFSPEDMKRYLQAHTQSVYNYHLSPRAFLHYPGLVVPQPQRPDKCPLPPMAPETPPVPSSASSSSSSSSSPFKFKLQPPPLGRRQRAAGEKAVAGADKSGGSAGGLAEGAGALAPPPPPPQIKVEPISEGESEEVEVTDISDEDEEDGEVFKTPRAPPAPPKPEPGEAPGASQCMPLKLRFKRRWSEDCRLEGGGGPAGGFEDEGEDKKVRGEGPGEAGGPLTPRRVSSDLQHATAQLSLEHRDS
Conditions: protein: recombinant; tags: N-terminal GST; dsDNA, one strand shown. An outline of the steps: as §1

In test [12] the target is T7, ETV3L (Homo sapiens, UniProt Q6ZN32 1-361).
T7 sequence: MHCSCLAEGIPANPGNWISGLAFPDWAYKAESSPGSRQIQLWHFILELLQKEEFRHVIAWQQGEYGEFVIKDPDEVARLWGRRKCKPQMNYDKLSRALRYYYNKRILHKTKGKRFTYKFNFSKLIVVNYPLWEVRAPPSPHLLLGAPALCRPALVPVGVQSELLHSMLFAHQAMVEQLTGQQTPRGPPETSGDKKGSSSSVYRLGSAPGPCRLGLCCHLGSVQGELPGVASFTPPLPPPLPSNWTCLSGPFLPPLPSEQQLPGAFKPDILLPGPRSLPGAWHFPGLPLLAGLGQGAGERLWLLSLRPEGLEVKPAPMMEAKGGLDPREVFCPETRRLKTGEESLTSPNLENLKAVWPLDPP
The settings on record: protein: recombinant; tags: N-terminal GST; dsDNA, one strand shown. The gist of the method:
as §1

Test [13] deals with T8, ETS2 (Homo sapiens, UniProt P15036 1-469).
T8 sequence: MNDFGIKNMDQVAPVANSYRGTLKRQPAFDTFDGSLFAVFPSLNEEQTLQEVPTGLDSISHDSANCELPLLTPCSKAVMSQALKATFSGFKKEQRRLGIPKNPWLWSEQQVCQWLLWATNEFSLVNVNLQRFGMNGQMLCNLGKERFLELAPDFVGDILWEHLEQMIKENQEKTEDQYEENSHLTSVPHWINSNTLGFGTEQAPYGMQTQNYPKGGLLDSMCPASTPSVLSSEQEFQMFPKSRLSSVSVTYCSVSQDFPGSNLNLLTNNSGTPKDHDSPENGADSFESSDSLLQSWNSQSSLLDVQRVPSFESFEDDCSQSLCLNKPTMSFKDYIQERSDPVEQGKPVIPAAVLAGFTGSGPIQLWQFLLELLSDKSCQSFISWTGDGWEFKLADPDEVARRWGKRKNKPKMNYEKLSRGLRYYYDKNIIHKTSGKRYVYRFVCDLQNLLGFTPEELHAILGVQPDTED
The settings on record: protein: recombinant; tags: N-terminal GST; dsDNA, one strand shown. The gist of the method:
as §1

For test [14], the target named is T9, SPDEF (Homo sapiens, UniProt O95238 1-335).
T9 sequence: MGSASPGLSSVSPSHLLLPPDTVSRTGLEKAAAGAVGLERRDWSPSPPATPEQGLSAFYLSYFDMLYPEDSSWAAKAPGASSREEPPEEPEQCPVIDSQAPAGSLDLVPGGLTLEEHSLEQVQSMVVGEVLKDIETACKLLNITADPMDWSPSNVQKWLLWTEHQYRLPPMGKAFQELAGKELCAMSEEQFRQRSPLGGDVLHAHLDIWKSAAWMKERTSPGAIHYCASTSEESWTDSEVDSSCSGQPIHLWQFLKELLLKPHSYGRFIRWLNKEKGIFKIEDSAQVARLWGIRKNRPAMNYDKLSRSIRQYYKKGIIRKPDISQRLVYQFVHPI
The settings on record: protein: recombinant; tags: N-terminal GST; dsDNA, one strand shown. The gist of the method: as §1

Test [15] has as its target T10, ETV7 (Homo sapiens, UniProt Q9Y603 1-341).
T10 sequence: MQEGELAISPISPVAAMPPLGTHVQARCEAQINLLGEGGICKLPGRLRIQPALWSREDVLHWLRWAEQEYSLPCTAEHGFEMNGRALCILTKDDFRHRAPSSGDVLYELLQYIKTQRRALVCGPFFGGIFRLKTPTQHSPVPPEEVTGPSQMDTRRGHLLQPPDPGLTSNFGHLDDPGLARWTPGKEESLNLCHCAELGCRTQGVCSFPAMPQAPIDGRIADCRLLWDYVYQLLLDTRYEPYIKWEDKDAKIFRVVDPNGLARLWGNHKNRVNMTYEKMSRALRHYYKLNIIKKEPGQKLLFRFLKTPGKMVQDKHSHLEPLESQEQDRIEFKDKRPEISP
Conditions: protein: recombinant; tags: N-terminal GST; dsDNA, one strand shown. The gist of the method:
as §1

In test [16] the target is T11, ELF5 (Homo sapiens, UniProt Q9UKW6-2 1-255).
T11 sequence: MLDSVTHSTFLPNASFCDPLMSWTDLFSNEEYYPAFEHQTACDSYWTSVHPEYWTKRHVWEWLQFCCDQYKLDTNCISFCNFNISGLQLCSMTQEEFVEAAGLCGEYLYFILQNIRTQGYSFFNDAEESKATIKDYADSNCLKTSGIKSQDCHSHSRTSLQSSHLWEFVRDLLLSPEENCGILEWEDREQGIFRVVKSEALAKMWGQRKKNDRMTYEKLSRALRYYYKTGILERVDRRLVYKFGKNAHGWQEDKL
Conditions: protein: recombinant; tags: N-terminal GST; dsDNA, one strand shown. The gist of the method:
as §1

Test [17] addresses T12, ETV3 (Homo sapiens, UniProt P41162-2 1-143).
T12 sequence: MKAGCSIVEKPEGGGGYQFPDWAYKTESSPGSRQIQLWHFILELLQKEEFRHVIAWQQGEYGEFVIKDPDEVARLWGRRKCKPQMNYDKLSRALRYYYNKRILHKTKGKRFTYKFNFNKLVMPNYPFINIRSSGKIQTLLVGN
Conditions: protein: recombinant; tags: N-terminal GST; dsDNA, one strand shown. An outline of the steps: as §1

The target in test [18] is ETV6 (Homo sapiens, UniProt P41212 1-452). The settings on record: protein: recombinant; tags: N-terminal GST; dsDNA, one strand shown. The gist of the method: as §1
ETV6, sequence (P41212 whole entry): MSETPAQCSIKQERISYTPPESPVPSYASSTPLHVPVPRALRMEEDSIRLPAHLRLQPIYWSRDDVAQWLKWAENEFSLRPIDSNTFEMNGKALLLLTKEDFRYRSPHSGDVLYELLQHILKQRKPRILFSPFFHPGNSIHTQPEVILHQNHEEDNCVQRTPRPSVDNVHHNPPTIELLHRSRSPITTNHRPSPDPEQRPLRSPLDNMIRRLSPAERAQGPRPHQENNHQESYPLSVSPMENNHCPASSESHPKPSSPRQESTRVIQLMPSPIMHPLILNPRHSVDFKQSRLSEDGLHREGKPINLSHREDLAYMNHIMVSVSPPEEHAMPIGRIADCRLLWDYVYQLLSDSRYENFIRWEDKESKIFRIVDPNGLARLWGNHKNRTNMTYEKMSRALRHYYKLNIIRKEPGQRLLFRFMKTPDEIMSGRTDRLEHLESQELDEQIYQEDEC

HSF1, sequence (Q00613 whole entry): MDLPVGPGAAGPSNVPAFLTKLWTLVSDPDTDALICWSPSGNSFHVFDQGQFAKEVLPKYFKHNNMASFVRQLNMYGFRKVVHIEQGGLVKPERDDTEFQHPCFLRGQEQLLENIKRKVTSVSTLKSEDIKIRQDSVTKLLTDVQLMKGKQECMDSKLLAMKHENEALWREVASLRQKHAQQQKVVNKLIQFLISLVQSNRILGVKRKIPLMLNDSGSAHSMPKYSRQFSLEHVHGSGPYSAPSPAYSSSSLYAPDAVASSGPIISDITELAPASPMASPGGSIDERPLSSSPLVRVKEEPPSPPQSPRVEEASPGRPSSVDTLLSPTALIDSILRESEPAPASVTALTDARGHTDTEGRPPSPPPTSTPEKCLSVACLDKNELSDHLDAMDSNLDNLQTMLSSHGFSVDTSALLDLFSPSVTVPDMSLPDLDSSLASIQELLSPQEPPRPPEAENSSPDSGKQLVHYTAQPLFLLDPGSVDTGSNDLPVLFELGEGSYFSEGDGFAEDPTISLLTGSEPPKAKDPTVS
ELF4, sequence (Q99607 whole entry): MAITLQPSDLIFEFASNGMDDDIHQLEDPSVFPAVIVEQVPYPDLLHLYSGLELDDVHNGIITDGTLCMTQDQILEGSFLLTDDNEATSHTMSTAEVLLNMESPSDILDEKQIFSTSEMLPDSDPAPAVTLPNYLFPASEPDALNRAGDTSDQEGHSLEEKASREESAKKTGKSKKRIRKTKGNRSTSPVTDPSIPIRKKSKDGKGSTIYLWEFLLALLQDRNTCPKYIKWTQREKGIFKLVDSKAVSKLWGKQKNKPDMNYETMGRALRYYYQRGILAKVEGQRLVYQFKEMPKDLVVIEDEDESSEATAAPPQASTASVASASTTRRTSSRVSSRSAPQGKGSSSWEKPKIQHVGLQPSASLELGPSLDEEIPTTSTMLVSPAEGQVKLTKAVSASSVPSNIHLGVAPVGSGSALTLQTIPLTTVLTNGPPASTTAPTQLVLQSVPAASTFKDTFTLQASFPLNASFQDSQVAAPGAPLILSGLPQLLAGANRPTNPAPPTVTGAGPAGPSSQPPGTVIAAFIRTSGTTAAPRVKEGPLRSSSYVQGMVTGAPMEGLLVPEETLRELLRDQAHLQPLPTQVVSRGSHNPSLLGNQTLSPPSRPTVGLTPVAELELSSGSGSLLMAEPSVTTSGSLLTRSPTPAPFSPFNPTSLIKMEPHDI
ETV5, sequence (P41161 whole entry): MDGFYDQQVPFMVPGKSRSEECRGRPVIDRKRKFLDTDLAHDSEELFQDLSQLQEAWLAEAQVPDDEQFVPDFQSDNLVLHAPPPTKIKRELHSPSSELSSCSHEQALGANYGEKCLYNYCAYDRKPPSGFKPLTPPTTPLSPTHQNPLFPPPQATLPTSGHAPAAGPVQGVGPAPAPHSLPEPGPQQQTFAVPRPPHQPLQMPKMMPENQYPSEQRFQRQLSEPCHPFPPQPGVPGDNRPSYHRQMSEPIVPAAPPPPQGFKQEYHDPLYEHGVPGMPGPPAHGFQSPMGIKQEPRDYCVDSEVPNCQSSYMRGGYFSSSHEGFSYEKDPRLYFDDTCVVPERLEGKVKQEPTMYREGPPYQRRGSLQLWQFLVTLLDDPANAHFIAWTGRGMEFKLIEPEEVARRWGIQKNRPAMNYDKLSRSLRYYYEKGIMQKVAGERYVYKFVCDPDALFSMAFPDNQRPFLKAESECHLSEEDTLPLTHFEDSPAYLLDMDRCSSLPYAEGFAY
ETV1, sequence (P50549 whole entry): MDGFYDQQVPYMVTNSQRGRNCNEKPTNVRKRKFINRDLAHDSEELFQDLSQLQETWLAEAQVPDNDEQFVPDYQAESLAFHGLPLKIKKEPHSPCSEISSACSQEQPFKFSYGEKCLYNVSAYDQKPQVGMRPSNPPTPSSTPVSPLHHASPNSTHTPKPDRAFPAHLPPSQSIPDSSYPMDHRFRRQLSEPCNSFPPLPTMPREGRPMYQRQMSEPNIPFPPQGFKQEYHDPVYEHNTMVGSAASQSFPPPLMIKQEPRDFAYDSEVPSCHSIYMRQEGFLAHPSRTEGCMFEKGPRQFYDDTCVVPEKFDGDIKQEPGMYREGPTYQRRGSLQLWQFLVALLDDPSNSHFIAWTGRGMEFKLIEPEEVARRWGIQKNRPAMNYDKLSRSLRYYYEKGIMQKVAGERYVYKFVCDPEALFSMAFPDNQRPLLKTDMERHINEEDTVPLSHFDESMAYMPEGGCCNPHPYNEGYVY
CRX, sequence (O43186 whole entry): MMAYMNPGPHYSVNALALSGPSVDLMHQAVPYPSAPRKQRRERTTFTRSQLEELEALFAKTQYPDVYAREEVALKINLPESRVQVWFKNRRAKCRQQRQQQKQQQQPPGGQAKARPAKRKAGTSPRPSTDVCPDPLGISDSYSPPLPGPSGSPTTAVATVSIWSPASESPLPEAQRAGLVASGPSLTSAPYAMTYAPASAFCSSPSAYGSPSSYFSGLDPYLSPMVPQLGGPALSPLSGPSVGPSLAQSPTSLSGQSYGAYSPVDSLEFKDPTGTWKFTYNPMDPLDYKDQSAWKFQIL

As to CTCGAT, the binding signal in test [1] was 1.29 fold enrichment (6-mer frequency, TF over GST control); in test [2], 1.3 fold enrichment (6-mer frequency, TF over GST control); in test [3] it was 2.06 fold enrichment (6-mer frequency, TF over GST control); in [4], 1.46 fold enrichment (6-mer frequency, TF over GST control); in [5] it was 1.43 fold enrichment (6-mer frequency, TF over GST control); in test [6], 1.59 fold enrichment (6-mer frequency, TF over GST control). The binding signal is 1.25 fold enrichment (6-mer frequency, TF over GST control) in test [7]; 1.09 fold enrichment (6-mer frequency, TF over GST control) in [8]; 1.48 fold enrichment (6-mer frequency, TF over GST control) in test [9]; 1.27 fold enrichment (6-mer frequency, TF over GST control) in test [10]; 1.37 fold enrichment (6-mer frequency, TF over GST control) in test [11]; 1.44 fold enrichment (6-mer frequency, TF over GST control) in test [12]. The binding signal is 1.36 fold enrichment (6-mer frequency, TF over GST control) in test [13]; 1.22 fold enrichment (6-mer frequency, TF over GST control) in test [14]; 1.31 fold enrichment (6-mer frequency, TF over GST control) in [15]; 1.22 fold enrichment (6-mer frequency, TF over GST control) in test [16]; 1.36 fold enrichment (6-mer frequency, TF over GST control) in [17]; 1.3 fold enrichment (6-mer frequency, TF over GST control) in test [18].
